From the supplement of paper PMC4723716

Test system: Plasmodium falciparum NF54 gametocytes
Test: viability index relative to DMSO control (fraction); higher = less gametocyte killing
Details: 12.5 µM, incubation time: 72 h
Method in brief: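 Each stage (I–V) of P. falciparum NF54 gametocytes was incubated with compound at 12.5 µM in 384-well plates, in 40 µl of serum-containing medium at 0.50% gametocytemia and 1.25% hematocrit, for 72 hr at 37°C under low oxygen. After 5 µl of 5 µM MitoTracker Red CMXRos was added for 20 min, 5 µl from each well was moved into 40 µl of 500 nM dye in serum-free medium and imaged across three fields after 30 min. The viability index is the gametocyte particle count divided by the plate mean of the solvent-only wells.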

[1] = gametocyte stage: Stage I viability index
[2] = gametocyte stage: Stage II viability index
[3] = gametocyte stage: Stage III viability index
[4] = gametocyte stage: Stage IV viability index
[5] = gametocyte stage: Stage V viability index

Row | Structure (SMILES) | viability index [1] | viability index [2] | viability index [3] | viability index [4] | viability index [5]
1 | CCOC(=O)c1cnc2c(C)cccc2c1Nc1ccc(C(C)=O)cc1 | 1.16 | 0.83 | 1.06 | 1.08 | 1.03
2 | Cc1cc(=O)oc2c1ccc1oc(C(=O)c3ccccc3)c(C)c12 | 0.948 | 1 | 0.867 | 0.972 | 1.01
3 | O=C(NC1CCCCC1)C(c1cccs1)N(CCc1ccccc1)C(=O)c1ccco1 (stereo not given) | 0.98 | 0.838 | 1 | 1.04 | 0.961
4 | CC(C)c1ccc(CNCC(O)c2ccccc2)cc1 (stereo not given) | 0.032 | 0.118 | 0.492 | 0.568 | 0.648
5 | CCOC(=O)c1cnc2ccc(Cl)cc2c1NCCCN(C)C | 0.309 | 0.59 | 0.989 | 1.03 | 0.844
6 | c1ccc(-c2ccc(-c3nc4ccccc4[nH]3)cc2)cc1 | 0.527 | 0.768 | 0.867 | 0.784 | 0.967
7 | Nc1ccn(C2O[C@H](CO)[C@@H](O)[C@H]2O)c(=O)n1 (stereo not given in full) | 0.976 | 1.14 | 0.955 | 1.07 | 1.1
8 | CCc1ccc(Nc2cc(C)nc3nc(C)nn23)cc1 | 0.925 | 0.736 | 1.01 | 1.1 | 1.1
9 | CCC(=O)Nc1nnc(Cc2ccc(OC)c(OC)c2)s1 | 1.02 | 0.965 | 0.901 | 1.08 | 1.38
10 | COc1ccc(Br)cc1C1Nc2ccc3ccccc3c2C2=C1C(=O)CC(c1ccccc1)C2 (stereo not given) | 0.44 | 0.729 | 0.873 | 0.939 | 1.05
11 | CC(=O)NCCc1nc2ccccc2n1Cc1ccc(C(C)C)cc1 | 0.788 | 0.671 | 0.883 | 0.891 | 0.813
12 | CC(=O)c1sc(NC(=O)Nc2ccc(C)cc2C)nc1C | 0.271 | 0.455 | 0.673 | 0.801 | 0.714
13 | Brc1ccc(Nc2nc3ccccc3nc2Nc2ccc(Br)cc2)cc1 | 0.0192 | 0.00916 | 0.0204 | 0.0222 | 0.104
14 | CCOc1ccc(N2C(N)=NC(N)=NC2(C)C)cc1 | 1.12 | 0.909 | 0.844 | 0.959 | 1.08
15 | O=C(O)C1Cc2c([nH]c3ccccc23)C(c2ccc(Cl)cc2Cl)N1 (stereo not given) | 1.04 | 0.891 | 1.08 | 1.05 | 0.967
16 | CCN1CCN(c2cc(C)c3cc(NC(=O)c4ccc(OC)c(OC)c4)ccc3n2)CC1 | 0.33 | 0.677 | 1.04 | 0.818 | 0.901
17 | CCOc1cc(Cl)c(C(C)NC(=O)c2ccccc2)cc1OCC (stereo not given) | 0.728 | 0.781 | 0.819 | 1.03 | 0.901
18 | CN(C)c1ccc(-c2nc3cc(N)ccc3[nH]2)cc1 | 0.0873 | 0.566 | 0.962 | 0.939 | 0.725
19 | Cc1cc(NC(=O)c2cccc(C(F)(F)F)c2)n(-c2nc(-c3ccc4c(c3)OCO4)cs2)n1 | 1.26 | 0.943 | 1.1 | 0.951 | 0.956
20 | CN(C)c1ccc(C=Cc2nc(=O)c3ccccc3o2)cc1 | 0.611 | 0.713 | 0.82 | 0.921 | 0.835

Row | Structure (SMILES) | viability index [1] | viability index [2] | viability index [3] | viability index [4] | viability index [5]
21 | Cc1ccccc1OCCSc1nc2ccc(NC(=O)c3cccs3)cc2s1 | 1.13 | 0.918 | 1.08 | 0.927 | 1.27
22 | Cc1cc(NCCN2CCCCC2)c2ccc3ccccc3c2n1 | 0.0508 | 0.404 | 0.536 | 0.495 | 0.132
23 | CCOC(=O)c1c(NC(=O)c2ccccc2)sc2c(O)c(CN(CC)CC)ccc12 | 0.0641 | 0.129 | 0.32 | 0.517 | 0.407
24 | O=C1c2ccc3c4c(ccc(c24)C(=O)N1CCCCO)C(=O)N(CCCCO)C3=O | 0.364 | 0.261 | 0.204 | 0.168 | 0.182
25 | O=C(Nc1ccc(Cl)cc1)N1CCN(c2ccc3nncn3n2)CC1 | 0.865 | 1.02 | 1.15 | 1.14 | 1.11
26 | COc1ccc2nc(N)nc(C)c2c1 | 0.353 | 0.614 | 0.685 | 0.959 | 1.04
27 | O=C(NC1CCN(Cc2ccccc2)CC1)c1cc(-c2ccncc2)nc2ccc(Cl)cc12 | 0.601 | 0.662 | 1.08 | 0.994 | 0.791
28 | Cc1ccc(-c2nc3ccccc3o2)cc1NCc1cc(Cc2ccccc2)ccc1O | 0.0201 | 0.0666 | 0.389 | 0.513 | 0.792
29 | Cc1ccc(-c2cc3c(SCC(=O)Nc4cc(C(F)(F)F)ccc4Cl)nccn3n2)cc1 | 1.03 | 0.896 | 1.11 | 0.921 | 0.791
30 | O=C(CSc1nccn2nc(-c3ccccc3)cc12)Nc1cc(C(F)(F)F)ccc1Cl | 0.845 | 0.896 | 0.973 | 1.08 | 1.4
31 | CCOc1cc(Cl)c(C(C)NC(=O)c2cccc(OC)c2)cc1OCC (stereo not given) | 0.0343 | 0.121 | 0.143 | 0.298 | 0.231
32 | CCN(CC)CCNc1ccnc2cc3ccccc3cc12 | 0.0323 | 0.0591 | 0.106 | 0.0475 | 0.039
33 | CCc1ccc(CNCC(O)c2ccccc2)cc1 (stereo not given) | 0.042 | 0.177 | 0.649 | 0.703 | 0.506
34 | CN(C)CCCNc1c2ccccc2nc2ccccc12 | 0.0663 | 0.0164 | 0.0835 | 0.201 | 0.231
35 | COc1ccc(C2C(C(=O)Nc3cccc(OC)c3)c3ccccc3C(=O)N2C2CCCCC2)cc1 (stereo not given) | 0.0691 | 0.0974 | 0.488 | 0.551 | 0.519
36 | CC(C)CCNCC(O)Cn1c2ccccc2c2ccccc21 (stereo not given) | 0.0507 | 0.0691 | 0.0706 | 0.193 | 0.0779
37 | COc1ccc(-c2cc3c(SCC(=O)Nc4cc(C(F)(F)F)ccc4Cl)nccn3n2)cc1 | 1.04 | 0.886 | 1.06 | 0.924 | 1.05
38 | FC(F)(F)c1cccc(CNC2CCN(CCc3ccccc3)CC2)c1 | 0.0431 | 0.464 | 0.856 | 0.83 | 0.802
39 | Cc1sc(NC(=O)c2ccco2)c(C(c2cccnc2)N2CCC(Cc3ccccc3)CC2)c1C (stereo not given) | 0.00962 | 0.0408 | 0.261 | 0.418 | 0.351
40 | Oc1c(C(Nc2ccccn2)c2cccc(Oc3ccccc3)c2)ccc2cccnc12 (stereo not given) | 1.06 | 0.975 | 1.04 | 0.994 | 0.675

Row | Structure (SMILES) | viability index [1] | viability index [2] | viability index [3] | viability index [4] | viability index [5]
41 | Cc1ccc(Cn2c(N3CCC(C(=O)NCc4cccs4)CC3)nc3ccccc32)cc1 | 0.593 | 0.289 | 0.545 | 0.544 | 0.308
42 | CC(C)(C)C(=O)Nc1ccc(C(=O)Nc2cccc(-c3nc4ccccc4[nH]3)c2)cc1 | 0.111 | 0.592 | 0.694 | 0.833 | 0.604
43 | c1ccc2c(NCCc3c[nH]c4ccccc34)c3ccccc3nc2c1 | 0.145 | 0.22 | 0.609 | 0.687 | 0.675
44 | CCOC(=O)C1=C(C)N=c2sc(=Cc3cc(Cl)ccc3O)c(=O)n2C1c1ccc(OC)cc1 (stereo not given) | 0.0559 | 0.0966 | 0.137 | 0.171 | 0.416
45 | Cc1ccc(Nc2nc(N)c3ccccc3n2)cc1Cl | 0.0341 | 0.49 | 0.695 | 0.753 | 0.481
46 | C=C(C)CCC(C)N1CCC(N2CCC(C(=O)NCCc3ccccc3)CC2)CC1 (stereo not given) | 0.538 | 0.665 | 0.948 | 0.845 | 0.758
47 | CCN1CCN(c2c(C(=O)c3ccccc3)cnc3cc(OC)c(OC)cc23)CC1 | 1.03 | 0.988 | 1.22 | 1 | 0.909
48 | O=C(Nc1cccc(C(F)(F)F)c1)c1cc(Cl)ccc1O | 0.00552 | 0.00676 | 0.0184 | 0.0669 | 0.11
49 | CC(C)(C)c1ccc2c(c1)CN(Cc1ccc(Cl)cc1)CO2 | 0.12 | 0.192 | 0.385 | 0.633 | 0.442
50 | COc1ccc(-c2nc(N3CCN(C(=O)C4CCCCC4)CC3)c3c4c(sc3n2)CCCC4)cc1 | 1.05 | 0.922 | 1.06 | 0.915 | 0.779
51 | Cc1cc(Nc2ccc(Cl)cc2)n2nc(C(F)(F)F)nc2n1 | 0.957 | 0.975 | 1.03 | 0.97 | 1
52 | COc1cccc(NC(=O)[C@H](C(C)C)n2c(=O)[nH]c3ccccc3c2=O)c1 | 0.0552 | 0.0213 | 0.0736 | 0.286 | 0.341
53 | N=c1n(CCN2CCCCC2)c2ccccc2n1CC(=O)c1ccc(Cl)c(Cl)c1 | 0.115 | 0.281 | 0.848 | 0.886 | 0.753
54 | N=c1c2ccccc2nnn1-c1cccc(C(F)(F)F)c1 | 0.988 | 0.714 | 1.02 | 0.785 | 0.87
55 | N=c1n(CCN2CCCCC2)c2ccccc2n1CC(O)c1cccc(Br)c1 (stereo not given) | 0.0133 | 0.056 | 0.133 | 0.267 | 0.341
56 | Cc1ccc(Nc2nc(-c3ccccn3)cs2)cc1 | 0.193 | 0.22 | 0.109 | 0.173 | 0.121
57 | COCCNCC(O)Cn1c2ccc(Cl)cc2c2cc(Cl)ccc21 (stereo not given) | 0.105 | 0.0937 | 0.407 | 0.511 | 0.429
58 | Oc1ccc(-c2nc(-c3ccc4oc5ccc(-c6[nH]c(-c7ccc(O)cc7)nc6-c6ccccc6)cc5c4c3)c(-c3ccccc3)[nH]2)cc1 | 0.000874 | 0 | 0 | 0 | 0.013
59 | COc1cccc(Nc2nc(N)c3ccccc3n2)c1 | 0.131 | 0.524 | 0.786 | 0.797 | 0.649
60 | COc1ccc2nc(C)cc(Nc3ccc(Cl)cc3)c2c1 | 0.243 | 0.525 | 0.994 | 1.05 | 0.692
